# Experimental data taken from PubChem BioAssay (NCI).
# This is part of a sample that, as a whole, favours compounds with a hit. Of some 83,000 tested, about 20% had one in any assay.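 Note: values are percent growth. 100 is the growth of untreated cells, values between 100 and 0 indicate rising inhibition; between -100 and 0 indicates cell death.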 Values without a mark were called inactive. Calls of active or inactive are those of the source. The calls were made as follows: active = growth percent below 10; inactive = the rest.
# How the values were obtained:
# Experiment in all cases: NCI-60 one-dose screen, 48 h (100 = growth as untreated, 0 = no growth, -100 = all killed)
# NCI-H322M lung = conditions: 10 µM unless noted
# HOP-62 NSCLC = conditions: 10 µM unless noted
# A549/ATCC NSCLC = conditions: 10 µM unless noted
# K-562 leukemia = conditions: 10 µM unless noted
# SNB-19 CNS = conditions: 10 µM unless noted
# LOX IMVI melanoma = conditions: 10 µM unless noted
# CAKI-1 renal = conditions: 10 µM unless noted
# SR leukemia = conditions: 10 µM
# RPMI-8226 leukemia = conditions: 10 µM unless noted
# BT-549 breast = conditions: 10 µM
# NCI-H522 lung = conditions: 10 µM unless noted
# SK-MEL-28 melanoma = conditions: 10 µM unless noted
# EKVX NSCLC = conditions: 10 µM unless noted
# SN12C renal = conditions: 10 µM unless noted
# CCRF-CEM leukemia = conditions: 10 µM unless noted
# IGROV1 ovarian = conditions: 10 µM
# HS 578T breast = conditions: 10 µM unless noted
# OVCAR-4 ovarian = conditions: 10 µM unless noted
Structure (SMILES),growth (NCI-H322M lung),growth (HOP-62 NSCLC),growth (A549/ATCC NSCLC),growth (K-562 leukemia),growth (SNB-19 CNS),growth (LOX IMVI melanoma),growth (CAKI-1 renal),growth (SR leukemia),growth (RPMI-8226 leukemia),growth (BT-549 breast),growth (NCI-H522 lung),growth (SK-MEL-28 melanoma),growth (EKVX NSCLC),growth (SN12C renal),growth (CCRF-CEM leukemia),growth (IGROV1 ovarian),growth (HS 578T breast),growth (OVCAR-4 ovarian)
CC1(C)N=C(N)N=C(N)N1c1ccc(CCCCc2ccc(S(=O)(=O)F)cc2)c(Cl)c1,43.1%,5.05% (active),8.36% (active),13.1%,38.7%,8.78% (active),17%,33.4%,9.22% (active),46.2%,,,,,,,,
CC(=O)C1CCC2C3CC=C4CC(OC(=O)Cc5ccc(N(CCCl)CCCl)cc5)CCC4(C)C3CCC12C (stereo not drawn),119%,112%,131%,,93.4%,,87.7%,,,92%,80%,107%,83.1%,96.6%,64.5%,97.3%,126%,
CC12CCC(=O)C=C1CCC1C2CCC2(C)C(C(=O)COC(=O)Cc3ccc(N(CCCl)CCCl)cc3)CCC12 (stereo not drawn),180%,106%,,77.5%,96.2%,86.4%,27.4%,,46.4%,,81.9%,104%,53.1%,73.2%,,,82.4%,91%
NC(=O)NC(=O)CI,119%,109%,98.6%,17.7%,86.3%,,,25.9%,91.3%,85.8%,,,,85%,,69.5%,94.3%,94.4%
